The panel holds about 83,000 compounds, 20% with a hit somewhere; the sample as a whole holds those more often.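 Testing used 96-well plates and a 48-hour single-concentration exposure. Example: -40 means 40% of the starting cells died.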 A number with no mark means an inactive call. Activity calls are given as the source filed them. The calls were made as follows: active = growth percent below 10; inactive = the rest.

For the assay, the system named is LOX IMVI melanoma. Kind of assay: NCI-60 one-dose screen, 48 h (100 = growth as untreated, 0 = no growth, -100 = all killed). The settings on record: 10 µM.
As to `COc1ccccc1Cn1cc2c(c1-c1ccccc1)CCc1cnoc1-2`, the growth was 38.1%. On to `COc1cc(-c2nc3ccc(C)cc3[nH]2)ccc1OCc1nnc(-c2ccc(CC(C)C)cc2)o1`, for which the growth was 103%. In the case of `C[n+]1c(/C=C/c2c[nH]c3ccccc23)ccc2ccccc21`, the growth was 60.5%.

For `COc1cc(Cl)cc(-c2nn(-c3cccc(NC(=O)Nc4cccc(C(F)(F)F)c4)c3)cc2-c2ccncc2)c1`, the growth was 4.64% (active). Consider `COc1cc(/C=C/C(=O)c2cc(-c3ccc(F)cc3)ccc2O)cc(OC)c1OC`, for which the growth was 48.9%. `Cc1ccc2c(c1)-c1cc(C)nn1-c1ccc(C#N)cc1O2`: the growth is 49.4%. The same measure for `C=CCNC(=S)NN`: 97.3%. On to `N/C(=N\O)c1cn(C2OC(CO)C(O)C2O)c2ncnc(N)c12` (stereo not given), for which the growth was -63.2% (active). The same measure for `CC(=O)c1c(O)cc2c3c1OC(C)(C)C1CCC(C)(CC31)O2` (stereo not given): 97.9%; for `CC(=O)Nc1ccc(Sc2ccc(NC(C)=O)cc2)cc1`: 96.3%; for `CC(=O)N(O)c1ccc(/C=C/c2ccccc2)cc1`: 25.9%. Consider `CCOc1nc(-c2ccccc2)cc2c(O)c(C(=O)N/N=C/c3ccc(OC)cc3)[nH]c(=O)c12`, for which the growth is 114%. As for `CNC(=S)Sc1ccc([N+](=O)[O-])cc1[N+](=O)[O-]`, the growth was 19.3%.

As for `O=C(COc1ccc(Cl)cc1Cl)Oc1coc(CSc2nc3ccccc3s2)cc1=O`, the growth was 90.5%. On to `COc1ccc(Cn2cc3c(c2-c2ccccc2)CC(C)(C)c2cnoc2-3)cc1`, for which the growth is 35.1%.
